The source of these data is PubChem BioAssay (NCI).

Among the test systems are HCT-15 colon; HT29 colon; SNB-75 CNS; SNB-19 CNS; U251 CNS; PC-3 prostate; SK-MEL-5 melanoma; UACC-62 melanoma; LOX IMVI melanoma; SK-MEL-28 melanoma; SK-MEL-2 melanoma; EKVX NSCLC; SN12C renal; UO-31 renal; TK-10 renal; ACHN renal; CAKI-1 renal; A498 renal; CCRF-CEM leukemia; MOLT-4 leukemia.
Assay in all cases: NCI-60 one-dose screen, 48 h (100 = growth as untreated, 0 = no growth, -100 = all killed)
Holding throughout (conditions): 10 µM unless noted

About 83,000 compounds went through this panel and 20% of them were active in at least one assay; those are over-represented in the sample as a whole.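 Negative percent growth values reflect cell death: -40 means 40% of the cells present at the start died, and -100 means all died.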 Unmarked numbers belong to inactive results. The source made the active and inactive calls. Rule for the calls: active = growth percent below 10; inactive = the rest.

Take `CCOC(=O)C1=C(C)NC(C)=C(C(=O)OCc2ccccc2)C1c1cccc(C#N)c1` (stereo not given): the growth in the test with HCT-15 colon is 23%; in the test with HT29 colon it was 11.5%; with SNB-75 CNS, -4.08% (active); in the test on SNB-19 CNS, 41.5%; in the test with U251 CNS, 41.4%; in the test with PC-3 prostate, 33.1%. The growth in the test with SK-MEL-5 melanoma is 54.3%; with UACC-62 melanoma, 33.4%; with LOX IMVI melanoma it was 35.8%; in the test on SK-MEL-28 melanoma it was 51.2%; in the test with SK-MEL-2 melanoma it was 24.9%; with EKVX NSCLC it was 37.1%. The growth in the test on SN12C renal is 36.5%; with UO-31 renal, 43.8%; in the test with TK-10 renal, 83.7%; with ACHN renal, 47.1%; in the test on CAKI-1 renal it was 32.4%; in the test with A498 renal, -4.45% (active). In addition, the values for the growth in the test on CCRF-CEM leukemia and in the test with MOLT-4 leukemia were 25.5% and 31.5%, respectively.

As to `Cc1ccc2c(n1)C(=O)C(Cl)=C(Nc1cccc(C)c1C)C2=O`, the growth in the test on HCT-15 colon is 9.66% (active); in the test on HT29 colon, 87.6%; in the test with SNB-75 CNS it was 61.2%; in the test on SNB-19 CNS, 13.3%; in the test on U251 CNS, -7.55% (active); in the test with PC-3 prostate it was 12.4%. The growth with SK-MEL-5 melanoma was -66.1% (active); in the test with UACC-62 melanoma, 0.0061% (active); in the test with LOX IMVI melanoma, -21.1% (active); in the test with SK-MEL-28 melanoma, 6.66% (active); in the test on SK-MEL-2 melanoma it was -42% (active); in the test on EKVX NSCLC, 31.2%. Moreover, the growth in the test on SN12C renal is -73.4% (active); with UO-31 renal, -22.8% (active); in the test with TK-10 renal, 142%; in the test with ACHN renal it was -25.5% (active); in the test with CAKI-1 renal, 56.5%; in the test on A498 renal, 64%. For the same compound, the growth in the test on CCRF-CEM leukemia was 2.35% (active); in the test with MOLT-4 leukemia, -10.3% (active).

Take `CCc1cc(O)ccc1Nc1cc(-c2ccc(-n3cccn3)cc2)[nH]n1`: the growth in the test with HCT-15 colon is 33.6%; with HT29 colon it was 77.4%; in the test with SNB-75 CNS it was 117%; in the test with SNB-19 CNS it was 69%; with U251 CNS it was 82.5%; in the test with PC-3 prostate, 60.9%. Besides, the growth was 49.2% with SK-MEL-5 melanoma; 43.2% with UACC-62 melanoma; 26.1% in the test with LOX IMVI melanoma; 80.8% in the test with SK-MEL-28 melanoma; 87.3% with SK-MEL-2 melanoma; 63% in the test with EKVX NSCLC. The growth was 73.5% in the test on SN12C renal; 50.9% with UO-31 renal; 98.6% with TK-10 renal; 43.9% in the test on ACHN renal; 44.8% with CAKI-1 renal; 92.9% in the test with A498 renal. For the same compound, the growth is 60.4% in the test on CCRF-CEM leukemia and 43.6% with MOLT-4 leukemia.

As to `Cc1ccccc1NC(=O)Nc1nc2ccc([N+](=O)[O-])cc2s1`, the growth with HCT-15 colon was 12.1%; in the test with HT29 colon, 5.11% (active); with SNB-75 CNS it was 6.72% (active); in the test with SNB-19 CNS it was 14.1%; in the test with U251 CNS it was 3.34% (active); in the test on PC-3 prostate it was 2.79% (active). The growth with SK-MEL-5 melanoma was -47.2% (active); in the test with UACC-62 melanoma it was 11.6%; in the test with LOX IMVI melanoma, 12.1%; in the test with SK-MEL-28 melanoma, 16.6%; in the test with SK-MEL-2 melanoma, -9.75% (active); with EKVX NSCLC, 10.3%. Also, the growth with SN12C renal is 6.76% (active); in the test with UO-31 renal it was 9.02% (active); in the test with TK-10 renal it was 12.2%; in the test with ACHN renal, 3.8% (active); with CAKI-1 renal, -19.4% (active); with A498 renal, -24.7% (active). Besides, the growth with CCRF-CEM leukemia is 16.2%; in the test with MOLT-4 leukemia it was 12.5%.

Consider `Clc1cccc(/C=N/Nc2nc(N/N=C/c3cccc(Cl)c3)nc(N3CCOCC3)n2)c1`, for which the growth in the test on HCT-15 colon is -11.1% (active); with HT29 colon, 8.21% (active); in the test on SNB-75 CNS, 103%; in the test on SNB-19 CNS, 88%; with U251 CNS, 60.4%; in the test on PC-3 prostate it was 41.5%. The growth was 44.1% in the test on SK-MEL-5 melanoma; 91.7% in the test with UACC-62 melanoma; 32.6% in the test on LOX IMVI melanoma; 29.8% in the test with SK-MEL-28 melanoma; -1.89% (active) in the test with SK-MEL-2 melanoma; 72.2% with EKVX NSCLC. For the same compound, the growth in the test on SN12C renal was 59.9%; with UO-31 renal, 26.8%; with TK-10 renal it was 100%; with ACHN renal it was 25.8%; in the test on CAKI-1 renal it was 37.6%; with A498 renal, 4.3% (active). The values for the growth in the test on CCRF-CEM leukemia and with MOLT-4 leukemia were 24.8% and 6.04% (active), respectively.

Consider `Cn1cc(-c2cc3ncnc(Nc4ccc(CC(=O)Nc5nc(C(C)(C)C)cs5)cc4)c3s2)cn1`, for which the growth is 26.6% in the test on HCT-15 colon; 49.9% in the test on HT29 colon; 50.9% in the test with SNB-75 CNS; 94.5% with SNB-19 CNS; 66% in the test with U251 CNS; 41.4% in the test on PC-3 prostate. Also, the growth in the test with SK-MEL-5 melanoma is 53%; in the test on UACC-62 melanoma it was 40.3%; in the test with LOX IMVI melanoma, 26.3%; in the test with SK-MEL-28 melanoma, 68.9%; in the test with SK-MEL-2 melanoma it was 36.5%; with EKVX NSCLC, 48%. Moreover, the growth in the test with SN12C renal was 23.6%; in the test on UO-31 renal it was 31.6%; in the test on TK-10 renal it was 44.7%; with ACHN renal, 18.6%; in the test on CAKI-1 renal, 7.53% (active); in the test with A498 renal, -4.34% (active). For the same compound, the values for the growth in the test on CCRF-CEM leukemia and in the test with MOLT-4 leukemia were 23.1% and 16%, respectively.

In the case of `COc1cc(C(=O)c2cc(C(C)=O)c3ccc(C)cn23)cc(OC)c1OC`, the growth with HCT-15 colon was 18.9%; in the test on HT29 colon, 15.6%; with SNB-75 CNS it was 6.02% (active); in the test on SNB-19 CNS, 40%; with U251 CNS, 34%; in the test on PC-3 prostate, 55.6%. In addition, the growth was 36.7% with SK-MEL-5 melanoma; 17.2% with UACC-62 melanoma; 34.5% with LOX IMVI melanoma; 58.1% in the test with SK-MEL-28 melanoma; 37.5% in the test with SK-MEL-2 melanoma; 46.5% with EKVX NSCLC. For the same compound, the growth in the test on SN12C renal was 42.4%; in the test on UO-31 renal it was 44%; in the test on TK-10 renal it was 76.3%; in the test with ACHN renal it was 51.3%; with CAKI-1 renal it was 34.3%; in the test on A498 renal it was 38.3%. The values for the growth with CCRF-CEM leukemia and in the test with MOLT-4 leukemia were 47.1% and 28.5%, respectively.
